Assay outcomes (PubChem BioAssay)
MPTP block = permeability transition pore inhibition; isolated mouse mitochondria, Ca2+ swelling absorbance, 30 min; inhibition, % at 10 µM; 360,000 compounds, 1.4% hits;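 active = inhibition of 50% or more, scaled per plate between neutral and stimulator controls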
Beta cell apopt = beta cell apoptosis inhibition; INS-1E cytokine-induced death, ATP luminescence, 48 h; percent of positive-control rescue, neutral wells zero; AID 435005; 300,000 compounds, 0.8% hits; protection from apoptosis, % (no concentration beside the values);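 active = Every replicate reaches about 75%, or at least half do and their mean reaches it too, limit read from the data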;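 note: higher means more ATP so stronger rescue from cytokine killing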
Gli-Sufu block = Gli-Sufu pathway antagonism; Sufu-KO-LIGHT fibroblasts, Gli luciferase reporter luminescence; inhibition, % at 5 µM; 340,000 compounds, 0.74% hits; AID 588413;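 active = inhibition above about 55%, limit read from the data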
CSC inhib = blocks cancer stem cells. cancer stem cell-like cells viability, luminescence. inhibition, % at 7.5 µM. 300,000 compounds, 1.1% hits; in the data active = inhibition above about 75%; tested in HMLE shEcad cells
GRIN3A LBD mod = modulates the human NR3A ligand-binding domain. NR3A LBD differential scanning fluorimetry, Tm shift; 0% = protein alone, 100% = glycine-bound protein. Tm shift relative to glycine control, % at 25 µM. 340,000 compounds, 2.5% hits;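 active = melting temperature shift of at least 10% of the positive control shift, at one fixed dose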
Mdm2-MdmX inh = inhibitors of human Mdm2/MdmX interaction; O15151+Q00987; SaOS-2 split-luciferase Mdm2/MdmX complementation, luminescence; inhibition, % at 8 µM; 330,000 compounds, 3% hits; AID 485346;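 active = inhibition of at least 50% at 8 µM in the primary screen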
Of the large screens only hits and unclear results are named; the others gave an inactive call. Rows were chosen to be rich in hits. Some 6.6% of all compounds tested hit in one or more screens of this group.

O=c1c2ccccc2nc(-c2ccccc2Cl)n1O	none
O=C(Nc1cccc(-c2csc(Nc3ccc(Cl)cc3)n2)c1)c1ccccc1	GRIN3A LBD mod 25
O=C(/C=C\c1ccco1)Nc1nc(-c2ccc3ccccc3c2)cs1	GRIN3A LBD mod 24.6
Cc1ccc(C2CC(c3ccc(NS(C)(=O)=O)cc3)=NN2C(=O)c2ccco2)cc1 (stereo unspecified)	none
Nc1nonc1-n1nnc(C(=O)N/N=C/c2ccccc2F)c1CN1CCc2ccccc21	none
Oc1c(C=Nc2ccc(Cl)cn2)sc2ccccc12	GRIN3A LBD mod 11
Cc1cc(Nc2ccc(Cl)cc2)nc(-c2ccccc2O)n1	GRIN3A LBD mod 35.4
O=CNn1cnc2c(oc3nc(-c4ccccc4)cc(-c4ccco4)c32)c1=O	GRIN3A LBD mod 29
COc1ccc(/C=N/Nc2nc3ccccc3s2)cc1O	GRIN3A LBD mod 13 (no result: Beta cell apopt, CSC inhib, Mdm2-MdmX inh)
O=C(NC(Cc1ccccc1)C(=O)O)/C(=C/c1ccc([N+](=O)[O-])cc1)NC(=O)c1ccccc1Br (stereo unspecified)	none
c1ccc2[nH]c(-c3cscn3)nc2c1	none (no result: Mdm2-MdmX inh)
Cn1c(N)c(C(=O)COC(=O)c2cc(C3CC3)nc3ccccc23)c(=O)n(Cc2ccccc2)c1=O	GRIN3A LBD mod 18
CC1CCCN(S(=O)(=O)c2ccc(NC(=O)C3CCN(C(=O)C(C)(C)C)CC3)cc2)C1 (stereo unspecified)	none
O=c1c2ccccc2nc(COc2ccccc2)n1/N=C/c1c[nH]c2ccccc12	GRIN3A LBD mod 25
O=C(N/N=C/c1cn(-c2ccccc2)nc1-c1cc2ccccc2o1)c1ccccc1Br	none
Cc1ccc(NC(=O)c2cc(-c3ccccc3O)n[nH]2)cc1Cl	GRIN3A LBD mod 26.2
O=C(CN(c1ccc(Br)cc1)S(=O)(=O)c1ccc(Cl)c([N+](=O)[O-])c1)NCCc1ccccc1	none
Cc1nn(Cc2ccc(Cl)cc2Cl)c(C)c1NC(=O)Cn1nc([N+](=O)[O-])c(Cl)c1C	none (no result: CSC inhib)
O=C(c1ncn(Cc2ccccc2)c1C(=O)N1CCc2ccccc2C1)N1CCc2ccccc2C1	none
CCCCCCCCN1C(=O)[C@H](CC(=O)N2CCCC2)C[C@@]2(C(=O)OCC)CCCC=C12	none (no result: Beta cell apopt, Gli-Sufu block, CSC inhib, GRIN3A LBD mod, Mdm2-MdmX inh)
CN1CCN(CC(=O)N2c3ccccc3Sc3ccccc32)CC1	none (no result: Beta cell apopt, CSC inhib)
Cc1ccc(-n2c(N)c(C#N)c(-c3ccc(Cl)cc3)c(C#N)c2=O)cc1	GRIN3A LBD mod 20
O=C(Nc1cccc(Br)c1)c1ccc2c(c1)SC1=NS(=O)(=O)CCN12	GRIN3A LBD mod 18
Cc1ccsc1/C=N/NC(=O)C1CC(=O)N(c2ccccc2)C1 (stereo unspecified)	none
O=C(c1c(F)cccc1F)N(C1CCCCC1)C1CCCCC1	none (no result: Beta cell apopt)
O=P(Cc1cccc2ccccc12)(c1ccccc1)c1ccccc1	none (no result: Beta cell apopt, CSC inhib, Mdm2-MdmX inh)
O=C1c2cccc3cccc(c23)C(=O)N1/N=C/c1ccc(O)cc1O	GRIN3A LBD mod 25.1
Cc1cc(NC(=O)CSCC(=O)NCc2cccc(C(F)(F)F)c2)no1	none
CN(C(=O)COn1nnc2ccc(Cl)cc21)C1CCS(=O)(=O)C1 (stereo unspecified)	none
S=C(NCc1ccccn1)Nc1cccc(Cl)c1	none
COc1ccc(Cl)cc1C(=O)O/N=C(\N)c1ccncc1	GRIN3A LBD mod 11
Cc1ccccc1CSCC(=O)Nc1ccccc1F	none
O=C(Nc1ccccc1)N1C(=O)C2(OCCO2)c2ccccc21	GRIN3A LBD mod 13
CCOC(=O)C(=O)Nc1nnc(SCc2ccc(F)cc2)s1	GRIN3A LBD mod 22
O=Cc1c(Sc2ccccc2)nc2ccccn2c1=O	none
NC(=O)NC(=O)COC(=O)c1ccc(Cl)c(S(=O)(=O)N(Cc2ccccc2)c2ccc(Cl)cc2)c1	CSC inhib 86
N#Cc1cccc(NC(=O)CC2CCCCC2)c1	GRIN3A LBD mod 12
CCCCNC(=O)C1C(c2ccc(OC)cc2)=Nc2ccccc2N1C(=O)c1ccncc1 (stereo unspecified)	none (no result: Beta cell apopt, Gli-Sufu block, CSC inhib, GRIN3A LBD mod, Mdm2-MdmX inh)
Cn1nnnc1SCc1nc2scc(-c3ccccc3)c2c(=O)[nH]1	none
COc1ccc(CN2CCC(n3nccc3NC(=O)C3CC3)CC2)cc1O	GRIN3A LBD mod 14
Oc1ccccc1-c1nc(NCc2ccco2)c2ccccc2n1	GRIN3A LBD mod 14
COc1ccc(/C=N/NC(=S)Nc2ccccc2)cc1COc1ccc(Br)cc1	GRIN3A LBD mod 11
COc1ccc(S(=O)(=O)NCc2ccncc2)cc1NC(=O)c1ccc(Cl)cc1	none (no result: Beta cell apopt)
CC(=O)OCCN1C(=O)c2cccc3cc([N+](=O)[O-])cc(c23)C1=O	none (no result: MPTP block, Gli-Sufu block, GRIN3A LBD mod)
O=C(/C=C1\SC(=O)N(CC(=O)Nc2ccc(Cl)cc2)C1=O)Nc1ccc(F)cc1	GRIN3A LBD mod 36.0 (no result: Beta cell apopt)
O=C(OCc1ccccc1)N1CCC2CC1c1cc(-c3ccc4c(c3)OCO4)ccc12 (stereo unspecified)	none (no result: Beta cell apopt, CSC inhib, Mdm2-MdmX inh)
O=C(CCc1ccccc1)NNC(=O)COc1ccccc1	GRIN3A LBD mod 12.7
NS(=O)(=O)c1ccc(NC(=S)NCCc2ccccc2)cc1	GRIN3A LBD mod 12
